# Test results: PubChem BioAssay (NCI)
# Compounds without any hit were thinned out: in the full panel of roughly 83,000, 20% have a hit.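 In brief: 96-well plates, 48 h treatment, single concentration, percent growth endpoint.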 Activity calls are given as the source filed them. How the source made its calls: active means growth percent below 10; inactive means the rest.
# Test system: HL-60(TB) leukemia
# Experiment: NCI-60 one-dose screen, 48 h (100 = growth as untreated, 0 = no growth, -100 = all killed)
# Conditions: 10 µM unless noted
row,SMILES,growth
1,Cc1ccc(-n2cc(-c3ccccc3)c3c2N=NN2CCN=C32)cc1,101% (inactive)
2,CN1CCN(Cc2ccc(NC(=O)c3cncc(C#Cc4c(N)ncc5ccc(C#N)cc45)c3)cc2C(F)(F)F)CC1,9.71% (active)
3,CCN(CC)CCCCCNc1cc(OC(=O)c2ccccc2)cc2cccnc12,79.8% (inactive)
4,O=c1cc(CSc2nnc(SCc3cc(=O)oc4c3ccc3ccccc34)o2)c2ccc3ccccc3c2o1,97.8% (inactive)
5,C#C[C@H]1CCCCCC1O (stereo not given in full),96.1% (inactive)
6,Cc1nc2nc(N)nc(N)c2nc1C,94.2% (inactive)
7,N#Cc1cccc(-c2ccc3c(c2)NC(=O)/C3=C\c2ccc[nH]2)c1,64.8% (inactive)
8,Oc1ccc(Cc2ccccc2)c2cccnc12,-15.8% (active)
9,Ic1ccccc1I,94.1% (inactive)
10,CC[C@H](Nc1nc(N)nc(N)c1Cl)c1nc2cccc(NCc3ccc(C(=O)NO)cc3)c2c(=O)n1-c1ccccc1,-34.7% (active)
11,C/C=C/C/C=C/[C@H](C)C[C@H](O)[C@@H]1C[C@@H]2O[C@H]2/C=C/[C@H](O)[C@@H](O)/C=C/C[C@H](C)CC(=O)O1,76.6% (inactive)
12,COc1ccc(/C(C)=C(\c2ccc(Cl)cc2)c2ccc(OCCN(C)C)cc2)cc1F,58.2% (inactive)
13,CN1[C@@H]2CC[C@H]1/C(=C\c1ccccc1)C1=C2[C@@H](c2ccccc2)C(C#N)=C(N)O1,60.4% (inactive)
14,CCOC(=O)c1c(C)n(-c2ccc(Cl)cc2)c2ccc(OC(=O)/C=C/c3ccccc3)cc12,57.1% (inactive)
15,CCOC(=O)c1ccc(NC(=S)P(=O)(c2ccccc2)c2ccccc2)cc1,80.4% (inactive)
16,Nc1c(C(=O)Nc2cccc(Cl)c2)sc2nc3c(cc12)C(O)CCC3 (stereo not given),2.96% (active)
17,CN1CCN(c2c(F)cc(NC3=C(Cl)C(=O)c4ncccc4C3=O)cc2F)CC1,-24.7% (active)
18,O=C(NC1CCN(Cc2ccccc2)CC1)c1cc(C(=O)NC2CCN(Cc3ccccc3)CC2)cc(C(=O)NC2CCN(Cc3ccccc3)CC2)c1,64.3% (inactive)
19,COc1cc2cc3c(nc2cc1OC)CCN3Cc1ccc(NC(=O)Nc2ccc(F)cc2F)cc1,80.5% (inactive)
20,O=C(NOC(=O)c1ccccc1)c1ccccc1,87.1% (inactive)

row,SMILES,growth
1,COc1cc(/C=C2\C(=O)N(CCCOc3cc(O)c4c(=O)cc(-c5ccccc5)oc4c3)c3ccccc32)cc(OC)c1O,47.2% (inactive)
2,Cc1[nH]ccc2cc3nc4ccccc4c3cc12,16.4% (inactive)
3,O=c1[nH]c(=O)n(C2C[C@@H](O)[C@@H](CO)O2)cc1F (stereo not given in full),27.1% (inactive)
4,Cc1ccc(C(=O)Nc2ccc(CN3CCN(C)CC3)c(C(F)(F)F)c2)cc1C#Cc1cnc2cccnn12,-71.9% (active)
5,O=S(=O)(O)CC(O)CN1CCN(CCO)CC1 (stereo not given),96% (inactive)
6,CC(CN)[C@@H]1CC[C@]2(CO)CC[C@]3(C)[C@H](CC[C@@H]4[C@@]5(C)CCC(N)C(C)(C)[C@@H]5CC[C@]43C)[C@@H]12 (stereo not given in full),31.5% (inactive)
7,O=C1C2=C(CCN(Cc3ccccc3)C2)N2CCN=C2N1Cc1ccc(C(F)(F)F)cc1,20.4% (inactive)
8,COc1cccc(-c2nn(-c3ccccc3)cc2-c2ccnc(NCCNC(=O)Nc3ccccc3)c2)c1,19.9% (inactive)
9,CC(C)CNCC(O)COc1ccc(C(C)(C)c2ccc(OCC(O)CNCC(C)C)cc2)cc1 (stereo not given),26% (inactive)
10,COc1ccc(-c2ccc(-c3ccc(C(=N)N)cn3)s2)cc1Cl,-55.3% (active)
11,CCN(CCO)CC(=O)c1cc(Cl)cc(Cl)c1Cl,106% (inactive)
12,COCCNC(=O)Cc1cc(-c2ccc(Cl)cc2)n(-c2ccccc2)c1C,66.4% (inactive)
13,N#Cc1c(N2CCOCC2)nc(=S)[nH]c1-c1ccccc1,70.2% (inactive)
14,O=C1C=CC(=CC=C2C=CN(CCCCCCCCCCCO)C=C2)C=C1,4.05% (active)
15,Oc1cccc(CNC2CCCCC2)c1,107% (inactive)
16,Brc1ccc(Cn2nnnc2-c2ccn(-c3ccccc3)n2)cc1,69.1% (inactive)
17,COc1cc(C2CC(c3ccc(N(C)C)cc3)=NN2C(C)=O)cc(OC)c1OC (stereo not given),-3.98% (active)
18,Cc1ccc2c(n1)C(=O)c1[nH]c3ccccc3c1C2=O,67.8% (inactive)
19,COC(CC(F)F)c1cn(S(=O)(=O)c2ccc(C)cc2)c2ccccc12 (stereo not given),8.92% (active)
20,C#CCOc1cccc(Nc2ncnc3c2ncn3C2CCN(C(=O)CCl)C2)c1 (stereo not given),-56.3% (active)
